{"source": "the supplement of paper PMC4894684", "note": "Where a name gives a salt, the structure may show the parent alone. ± gives the standard deviation of the averaged measurements.", "data": [{"test_system": "Toxoplasma gondii RH (in HFF)", "assay": "parasite growth relative to the screen mean (all compounds = 100%); higher = less inhibition of parasite growth", "conditions": "5 µM; 72 h; oxygen 21 %", "how_it_was_run": "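Library compounds, held as 10 mM DMSO stocks, were pinned to 5 µM final onto confluent human foreskin fibroblasts in 96-well plates. The cells were infected within 2 h with RH β-Gal–GFP Toxoplasma (MOI 1:5), grown 72 h at 21% O2, and assayed for parasite number by CPRG β-Gal using in-plate standard curves. Growth is reported relative to the screen mean, in which all compounds = 100%, averaged over two screens, and CellTiter-Blue checked uninfected host-cell viability.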", "units": {"parasite growth": "%"}, "values": [{"compound": "C[C@@H]1CC[C@H]2[C@@H](C)C(=O)O[C@@H]3O[C@@]4(C)CC[C@@H]1[C@]32OO4", "note": "[Artemisinin]", "parasite growth": "31.6 ± 8.8"}, {"compound": "O=C(N[C@H]1CN2CCC1CC2)c1ccc(Cl)cc1", "parasite growth": "146 ± 25"}, {"compound": "Cc1cc(SCc2sc(-c3ccc(C(F)(F)F)c(F)c3)nc2C)ccc1OCC(=O)O", "parasite growth": "79.2 ± 4.8"}, {"compound": "NCC(CS(=O)(=O)O)c1ccc(Cl)cc1", "note": "(stereo not given) [Saclofen]", "parasite growth": "114 ± 24"}, {"compound": "CC(=O)N1CC[N+](C)(C)CC1", "note": "[4-Acetyl-1,1-dimethylpiperazinium iodide]", "parasite growth": "130 ± 13"}, {"compound": "CS(=O)(=O)Nc1ccc(Cc2noc(-c3ccc4[nH]cc(CCN)c4c3)n2)cc1", "parasite growth": "124 ± 6.6"}, {"compound": "CC12NC(Cc3ccccc31)c1ccccc12", "note": "(single isomer, unassigned; (+)) [(+)-MK 801 maleate]", "parasite growth": "123 ± 15"}, {"compound": "BrC1C(Br)C(Br)C(Br)C(Br)C1Br", "note": "(stereo not given) [1,2,3,4,5,6-Hexabromocyclohexane]", "parasite growth": "112 ± 29"}, {"compound": "NC1(c2ccccc2Cl)CCCCC1=O", "note": "(stereo not given) [Norketamine hydrochloride]", "parasite growth": "86.9 ± 27"}, {"compound": "COC1(C[S@+]([O-])c2ccccc2)CCN(CCc2c[nH]c3ccc(F)cc23)CC1", "parasite growth": "67.1 ± 9.3"}, {"compound": "CC(C)(C)NCC(O)COc1cccc2[nH]c(C#N)cc12", "note": "(stereo not given) [Cyanopindolol hemifumarate]", "parasite growth": "130 ± 6.7"}, {"compound": "Cc1onc(O)c1CC(N)C(=O)O", "note": "(racemic)", "parasite growth": "107 ± 41"}, {"compound": "CC[N+](CC)(CCCNC1=CC(=O)C(NCCC[N+](CC)(CC)Cc2ccccc2)=CC1=O)Cc1ccccc1", "note": "[Benzoquinonium dibromide]", "parasite growth": "129 ± 29"}, {"compound": "C=CCN1C[C@H](C)N([C@H](c2ccc(C(=O)N(CC)CC)cc2)c2cccc(O)c2)C[C@H]1C", "parasite growth": "110 ± 22"}, {"compound": "O=C1NC(=O)c2c1c1c3ccccc3[nH]c1c1[nH]c3ccccc3c21", "note": "[Arcyriaflavin A]", "parasite growth": "21.1 ± 14"}, {"compound": "CC(C)C[C@H]1C(=O)N2CCC[C@H]2[C@]2(O)O[C@](NC(=O)[C@@H]3C=C4c5cccc6[nH]c(Br)c(c56)C[C@H]4N(C)C3)(C(C)C)C(=O)N12", "note": "[Bromocriptine mesylate]", "parasite growth": "13.6 ± 8.4"}, {"compound": "CCC1(C2=NCCN2)Cc2ccccc2O1", "note": "(stereo not given) [Efaroxan hydrochloride]", "parasite growth": "113 ± 6.3"}, {"compound": "O=C1CN=C(c2cccc(Br)c2)c2oc3ccccc3c2N1", "parasite growth": "96 ± 4.5"}, {"compound": "CN(C)CCN(C)CCc1ccc(Cl)c(Cl)c1", "note": "[BD 1047 dihydrobromide]", "parasite growth": "89.4 ± 30"}, {"compound": "O=C1CSC(c2ccccc2Cl)c2cc(Cl)ccc2N1", "note": "(stereo not given)", "parasite growth": "153 ± 4.7"}, {"compound": "C[N+]1(C)CCc2cc3c(cc2C1C1OC(=O)c2c1ccc1c2OCO1)OCO3", "note": "(single isomer, unassigned; (-)) [(-)-Bicuculline methobromide]", "parasite growth": "131 ± 20"}, {"compound": "O=C1NCN(c2ccccc2)C12CCN(CC1COc3ccccc3O1)CC2", "note": "(stereo not given) [Spiroxatrine]", "parasite growth": "140.8 ± 0.7"}, {"compound": "CCCCCCC[n+]1ccc(-c2cc[n+](CCCCCCC)cc2)cc1", "note": "[DHBP dibromide]", "parasite growth": "86.1 ± 44"}, {"compound": "Nc1ccncc1", "note": "[4-Aminopyridine]", "parasite growth": "157 ± 28"}, {"compound": "CC(=O)[C@H]1CC[C@H]2[C@@H]3CC[C@H]4C[C@](C)(O)CC[C@]4(C)[C@H]3CC[C@]12C", "note": "[Ganaxolone]", "parasite growth": "147 ± 17"}, {"compound": "O=[N+]([O-])c1cc(O)c(O)c([N+](=O)[O-])c1", "parasite growth": "80.4 ± 42"}, {"compound": "Cc1ncsc1CCCl", "note": "[Chlormethiazole hydrochloride]", "parasite growth": "60 ± 21"}, {"compound": "NCC(O)c1ccc(O)cc1", "note": "(stereo not given) [Octopamine hydrochloride]", "parasite growth": "76.6 ± 12"}, {"compound": "CCN1C[C@]2(COC(=O)c3ccccc3N3C(=O)C[C@H](C)C3=O)CC[C@H](OC)[C@@]34[C@@H]5C[C@H]6[C@H](OC)[C@@H]5[C@](O)(C[C@@H]6OC)[C@](O)([C@@H](OC)[C@H]23)[C@@H]14", "note": "[Methyllycaconitine citrate]", "parasite growth": "83.1 ± 5.7"}, {"compound": "Cc1nnc2n1-c1sc(CCC(=O)N3CCOCC3)cc1C(c1ccccc1Cl)=NC2", "parasite growth": "132 ± 22"}, {"compound": "CN1[C@@H]2CC[C@H]1C[C@@H](OC(c1ccc(F)cc1)c1ccc(F)cc1)C2", "note": "[3α-Bis-(4-fluorophenyl) methoxytropane hydrochloride]", "parasite growth": "40.3 ± 22"}, {"compound": "O=C(O)c1ccc2[nH]cc(CCCCN3CC=C(c4ccccc4)CC3)c2c1", "note": "[Carmoxirole hydrochloride]", "parasite growth": "103 ± 7.4"}, {"compound": "C=CCN1C[C@H](C)N([C@H](c2ccc(C(=O)N(CC)CC)cc2)c2cccc(OC)c2)C[C@H]1C", "parasite growth": "42.5 ± 3.7"}, {"compound": "COc1cc(N)c(Cl)cc1C(=O)NC1CN2CCC1CC2", "note": "(stereo not given) [Zacopride hydrochloride]", "parasite growth": "142 ± 12"}, {"compound": "COc1ccc(-n2nc(C(F)(F)F)cc2-c2ccc(Cl)cc2)cc1", "parasite growth": "117 ± 22"}]}]}
